Screening data deposited in PubChem BioAssay by National Center for Advancing Translational Sciences (NCATS).
p53 reactivation: restores transcriptional activity of mutant p53; H1299 p53-A138V BP100-luciferase reporter, luminescence, 24 h; Potency, µM (doses to about 92.2 µM), inactives show at the top dose activity change, positive = activation, usual class: activators; actives 0.063% (n = 320,000); further: potency means the concentration at half of the fitted maximal effect; % of control where 0% means no effect; nearly all actives have a fitted effect of over 45% in size
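p53-null H1299 cells stably carrying temperature-sensitive p53-A138V and a BP100-luciferase reporter were pinned with compounds (4-point, 1:5 series) and held 24 hrs at 37 deg C. Luminescence was read 10 min after detection reagent.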
IL-2 act: activators of IL-2. activation, % (series mostly up to about 46 µM). IL-2 activation reporter assay, cell-based qHTS; stimulated with anti-CD3/CD4/CD28 beads; in transgenic mouse T cells. actives 0.065% (n = 360,000). AID 652025; in the data active means activation above about 50%; inconclusive means mostly about 30% to 49%; further: 0% is about no effect
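Unstimulated transgenic mouse T cells; 60-min compound exposure; bead-based TCR/CD4/CD28 stimulation; 18 h culture, 37 degrees C; dual fluorescence (EGFP, DsRed) plate cytometry.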
A549 tox: counter-screen for Nrf2 inhibitors: cytotoxicity in A549 cells; actives 0.16% (n = 390,000); Potency, µM (top dose mostly 46 µM), inactives show top-dose activity change, negative = cytotoxicity, hits mostly inhibitors; A549 ARE-Fluc cells, CellTiter-Fluor viability, 18-24 h; further: potency means the concentration at half of the fitted maximal effect; on the % scale 0 is the no-effect control and ±100 the full control effect
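A549 ARE-Fluc cells in 5% FBS OPTI-MEM, 5000 cells/well, rested 2 h then exposed to compounds in concentration-response for 18-24 h at 37 °C. Viability by CellTiter-Fluor fluorescence (Ex 405/Em 525) after 30 min; luciferase luminescence (BugLite, 15 min, RT) read afterwards.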
Nrf2 block: blocks Nrf2 signaling; A549 ARE-Fluc reporter, luciferase luminescence, 18-24 h; Potency, µM (titrated, usually from 46 µM), without a hit: at the top dose activity change, negative = inhibition, actives largely listed as inhibitors; actives 2.1% (n = 360,000); AID 504444; further: potency means the concentration at half of the fitted maximal effect; on the % scale 0 is the no-effect control and ±100 the full control effect; nearly all actives have a fitted effect of over 60% in size
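In this cell-based qHTS, ARE-driven firefly luciferase in A549 cells reports Nrf2 activity; the luminescent signal after BugLite lysis is the measured value, with a prior CellTiter-Fluor read for cell health.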
Nrf2 activator: Nrf2 pathway activation. AREc32 ARE-luciferase reporter (MCF7-derived line), luminescence, 24 h. Potency, µM (titrated, usually from 46.1 µM), without a hit: at the highest dose activation, hits mostly activators. actives 0.31% (n = 410,000); further: potency means the concentration at half of the fitted maximal effect; % of control where 0% means no effect; nearly all actives have a fitted effect of over 65% in size
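AREc32_Fluc, 1000 cells/well, OPTI-MEM + 5% FBS, o/n 37 deg C 5% CO2; 23 nL cpd by pin tool, 24 hr; Steady-Glo 30 min RT, luminescence.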
BRCA1 expr act: increases BRCA1 expression. Potency, µM (top dose mostly 46.1 µM), inactives show top-dose activation, most hits filed as activators. AID 624202. actives 1.1% (n = 380,000). MCF7-BRCA1-FFLuc reporter, luminescence, 48 h; response scale: scaled: vehicle 0%, 10 µM genistein 100%; further: potency means the concentration at half of the fitted maximal effect; nearly all actives have a fitted effect of over 80% in size
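Reporter cells (MCF7, BRCA1 promoter-firefly luciferase) received library compounds across a concentration series for 48 h. End-point luminescence was measured and concentration-effect curves derived after normalization.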
* hit, by the source's call. A selection: hits, their analogues and other compounds. The true share with any hit is near 3.2%. Unless noted, the call rests on the fitted dose curve; in most records, active means well fitted curve in the direction sought with a large enough effect; inconclusive means small, poorly fitted or top-dose-only effect, or another doubt; inactive means no such curve, though single readings can be large; an effect the other way counts as inactive or inconclusive.

How did Cc1cc(CNC(=O)c2cc(COc3ccc(F)c(F)c3)on2)nn1C do in these assays?
p53 reactivation: -14.1%; IL-2 act: -2.9; A549 tox: 0.6%; Nrf2 block: inconclusive; Nrf2 activator: 0.5%; BRCA1 expr act: 8.91µM*

Results for O=C(NCc1cccs1)c1ccc2c(=O)n3nc(Nc4ccccc4)sc3nc2c1 ?
A549 tox: -12.0%; Nrf2 activator: -0.2%

What do the screens show for `COc1ccc(-c2nc3ccccc3s2)cc1NC(=O)COc1cccc(C)c1`?
A549 tox: inconclusive; Nrf2 block: inconclusive; Nrf2 activator: 4.5%; BRCA1 expr act: -11.8%

How did O=S1(=O)NCC23CCC(CC21)O3 (configuration not stated) do in these assays?
A549 tox: -4.2%; Nrf2 block: -9.0%

Results for CC(C(=O)O)c1ccc(C(=O)c2ccccc2)s1 (configuration not stated) ?
p53 reactivation: 9.7%; IL-2 act: -0.2; A549 tox: 1.6%; Nrf2 block: 29.7%; Nrf2 activator: 0.5%; BRCA1 expr act: 14.1µM*

Results for CC(=O)N1CCc2cc(S(=O)(=O)N3c4ccccc4CC3C)ccc21 (configuration not stated) ?
p53 reactivation: 0.1%; IL-2 act: -1.5; A549 tox: -11.8%; Nrf2 block: 14.6µM*; Nrf2 activator: -0.1%; BRCA1 expr act: -64.5%

Results for N#CC(C(=O)c1ccco1)c1ccccn1 (configuration not stated) ?
p53 reactivation: inconclusive; IL-2 act: 0.2; A549 tox: inconclusive; Nrf2 block: inconclusive; Nrf2 activator: 8.2%; BRCA1 expr act: 14.1µM*

What do the screens show for `CC1CCN(C(=O)c2cc3ccccc3o2)CC1`?
p53 reactivation: inconclusive; IL-2 act: -0.3; A549 tox: 1.8%; Nrf2 block: inconclusive; Nrf2 activator: 0.4%; BRCA1 expr act: 11.2µM*

How did Cc1ccccc1NS(=O)(=O)c1ccc2[nH]cc(C(=O)NC(C)c3ccccc3)c(=O)c2c1 (configuration not stated) do in these assays?
A549 tox: -1.0%; Nrf2 activator: -2.0%

How did O=C(CCC(=O)N1CCSc2ccccc21)NCc1ccccc1Cl do in these assays?
A549 tox: 4.2%; Nrf2 block: 9.3%; Nrf2 activator: 3.0%

Results for Cc1ccc(NC(=O)CSc2ccccc2)cc1S(=O)(=O)N1CCCCC1 ?
p53 reactivation: 13.7%; IL-2 act: -4.2; A549 tox: -8.9%; Nrf2 block: 23.1µM*; Nrf2 activator: 0.0%; BRCA1 expr act: -36.2%

Results for O=C(Nc1ccc(OC(F)(F)F)cc1)c1ccc2nccnc2c1 ?
p53 reactivation: 6.8%; IL-2 act: 0.4; A549 tox: inconclusive; Nrf2 block: 13µM*; Nrf2 activator: 6.3%; BRCA1 expr act: 75.1%

How did COc1cc(/C=c2\sc3nc(=O)c(-c4ccccc4)nn3c2=O)ccc1OCCC(C)C do in these assays?
p53 reactivation: inconclusive; IL-2 act: 100.1*; A549 tox: -3.4%; Nrf2 block: inconclusive; Nrf2 activator: 0.0%; BRCA1 expr act: 22.3%

What do the screens show for `CCc1cccc(C)c1Nc1c(-c2ccc(SC)cc2)nc2sccn12`?
A549 tox: 1.1%; Nrf2 block: -9.1%; Nrf2 activator: 10.5%

How did O=C(c1ccc2c(=O)n3c(nc2c1)CCCCC3)N1CCN(C(c2ccccc2)c2ccccc2)CC1 do in these assays?
p53 reactivation: -0.7%; IL-2 act: -2.4; A549 tox: -16.7%; Nrf2 block: 20.6µM*; Nrf2 activator: -0.5%; BRCA1 expr act: -90.9%

How did NC(N)=NCCC[C@H](NC(=O)CNC(=O)c1ccccc1)C(=O)Nc1cc(C(F)(F)F)ccc1Cl do in these assays?
A549 tox: -3.2%; Nrf2 block: -13.4%

What do the screens show for `c1ccc(CNc2ncnc3c2ncn3C2CCCCO2)cc1` (configuration not stated)?
p53 reactivation: inconclusive; IL-2 act: 1.3; A549 tox: -0.6%; Nrf2 block: inconclusive; Nrf2 activator: 2.9%; BRCA1 expr act: 12.6µM*

What do the screens show for `CC(=O)Nc1ccc(/C=C/C(=O)c2ccc(-n3nncc3-c3ccccc3)cc2)cc1`?
A549 tox: -18.8%; Nrf2 block: inconclusive; BRCA1 expr act: -56.1%

How did Cc1c(-c2cccc(NC(=O)Nc3ccccc3)c2)nc2ncccn12 do in these assays?
A549 tox: 9.6%; Nrf2 activator: 0.8%

Results for COc1ccc(OCC(=O)N/N=C(\C)c2cccs2)cc1 ?
p53 reactivation: 7.4%; IL-2 act: 0.1; A549 tox: 22.6%; Nrf2 block: 5.6%; Nrf2 activator: 0.1%; BRCA1 expr act: 60.0%

How did Cc1cccc(-n2nnc(C(=O)Nc3ccc(F)cc3)c2N)c1 do in these assays?
p53 reactivation: inconclusive; IL-2 act: 0.9; A549 tox: -11.0%; Nrf2 block: inconclusive; Nrf2 activator: 1.9%; BRCA1 expr act: 4.47µM*

How did COc1ccc(Cl)cc1NC(=O)CCCn1c(=O)c2cccn2c2cccnc21 do in these assays?
IL-2 act: 1.2; A549 tox: -1.3%; Nrf2 block: 16.4µM*; Nrf2 activator: 2.9%; BRCA1 expr act: 5.5%

How did CCOC(=O)CC(C)(C)/C(C)=N/Nc1ccc([N+](=O)[O-])cc1[N+](=O)[O-] do in these assays?
p53 reactivation: 5.5%; IL-2 act: -4.2; A549 tox: inconclusive; Nrf2 block: 18.4µM*; Nrf2 activator: 5.8%; BRCA1 expr act: -3.3%

What do the screens show for `CCOc1ccc(-c2ncnn2-c2sc3c(c2C#N)CCCCC3)cc1`?
A549 tox: -0.9%; Nrf2 block: -7.2%; Nrf2 activator: 3.1%

Results for Cc1cc([N+](=O)[O-])ccc1NC(=O)/C=C/c1cccs1 ?
p53 reactivation: inconclusive; IL-2 act: -0.4; A549 tox: -2.0%; Nrf2 block: inconclusive; Nrf2 activator: 19.0%; BRCA1 expr act: 5.62µM*

Results for O=C(CCCCCBr)N1CCC(CC2CC(c3cccc(Br)c3)=NO2)(C(=O)NCC2CCCCC2)CC1 (configuration not stated) ?
IL-2 act: -1.6; A549 tox: -19.3%; Nrf2 block: inconclusive; Nrf2 activator: 4.3%; BRCA1 expr act: -43.6%
